Only a selection was taken, and hits are over-represented in it overall.
KDM5B inhibitor – Primary screen for KDM5B Histone Demethylases FDH-coupled qHTS; KDM5B demethylase, FDH-coupled NADH fluorescence (FDH is formaldehyde dehydrogenase); Potency, µM (doses to about 57.7 µM), most hits filed as inhibitors; actives 2.6% (n = 220,000); active means well fitted inhibition curve with a large enough effect; further: 0% is about no effect; nearly all actives have a fitted effect of over 70% in size
Target sequence (Q9UGL1 whole entry, looked up): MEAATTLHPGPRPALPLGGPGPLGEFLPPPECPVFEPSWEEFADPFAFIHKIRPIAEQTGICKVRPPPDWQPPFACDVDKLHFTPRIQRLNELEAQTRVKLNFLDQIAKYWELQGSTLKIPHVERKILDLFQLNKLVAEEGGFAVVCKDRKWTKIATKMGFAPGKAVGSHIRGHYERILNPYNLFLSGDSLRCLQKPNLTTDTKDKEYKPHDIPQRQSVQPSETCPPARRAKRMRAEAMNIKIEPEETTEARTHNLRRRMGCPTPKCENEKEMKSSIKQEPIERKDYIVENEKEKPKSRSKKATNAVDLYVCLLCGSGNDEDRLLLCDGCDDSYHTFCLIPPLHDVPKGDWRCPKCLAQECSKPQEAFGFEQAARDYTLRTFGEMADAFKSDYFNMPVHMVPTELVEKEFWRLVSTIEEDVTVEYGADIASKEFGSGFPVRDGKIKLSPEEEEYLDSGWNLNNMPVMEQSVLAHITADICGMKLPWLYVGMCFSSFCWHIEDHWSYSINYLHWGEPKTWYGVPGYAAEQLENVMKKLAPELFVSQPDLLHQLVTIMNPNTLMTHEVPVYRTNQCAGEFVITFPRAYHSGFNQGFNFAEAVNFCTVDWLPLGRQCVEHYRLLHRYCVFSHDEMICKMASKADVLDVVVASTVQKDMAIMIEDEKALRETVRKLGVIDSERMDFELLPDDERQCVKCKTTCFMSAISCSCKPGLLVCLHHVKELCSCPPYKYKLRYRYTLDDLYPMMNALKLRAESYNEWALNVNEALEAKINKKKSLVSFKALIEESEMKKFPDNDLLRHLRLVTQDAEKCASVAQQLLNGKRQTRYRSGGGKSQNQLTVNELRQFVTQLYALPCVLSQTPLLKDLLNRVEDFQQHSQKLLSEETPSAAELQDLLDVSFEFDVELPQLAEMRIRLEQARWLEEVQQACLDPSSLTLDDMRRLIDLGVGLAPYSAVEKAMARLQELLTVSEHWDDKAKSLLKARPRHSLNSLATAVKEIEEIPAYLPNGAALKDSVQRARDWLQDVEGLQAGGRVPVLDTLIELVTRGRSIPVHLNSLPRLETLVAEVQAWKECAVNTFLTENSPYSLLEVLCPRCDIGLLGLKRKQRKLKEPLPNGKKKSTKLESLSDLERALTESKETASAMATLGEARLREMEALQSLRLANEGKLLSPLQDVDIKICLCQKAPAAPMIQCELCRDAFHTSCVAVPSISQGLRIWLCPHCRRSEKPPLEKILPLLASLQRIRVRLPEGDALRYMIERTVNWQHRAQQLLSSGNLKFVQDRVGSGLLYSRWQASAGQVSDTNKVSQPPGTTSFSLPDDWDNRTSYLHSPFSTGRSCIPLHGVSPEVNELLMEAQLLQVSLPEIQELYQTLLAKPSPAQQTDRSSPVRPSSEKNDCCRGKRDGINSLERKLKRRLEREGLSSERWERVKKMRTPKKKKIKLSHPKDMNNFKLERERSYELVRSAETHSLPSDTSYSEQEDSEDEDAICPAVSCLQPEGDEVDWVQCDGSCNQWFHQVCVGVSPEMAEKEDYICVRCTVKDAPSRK
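Compound dilutions met 200 nM (final) KDM5BΔAP for 10 min at room temperature before substrate addition. The substrate mix held 12.5 µM H3K4me3 with cofactors 25 µM α-ketoglutarate and 50 µM Fe²⁺. NADH signal gain over 30 min defined activity.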
Starred values were filed as active, the others as inactive; i = inactive. Potency means the concentration at half of the fitted maximal effect.

SMILES | KDM5B inhibitor
O=C(NCc1n[nH]c(=O)c2ccccc12)c1ccccc1Cl | i
COc1ccc(C(=O)NC2CCN(c3nc4ncccc4o3)CC2)cc1 | 22µM*
COc1ccccc1/C=C/CN1CCn2nc(CO)cc2C1 | 28µM*
CCN(C(=O)CC1COc2ccc(C(=O)N3CCOCC3)cc2N1C)C(C)C (stereo not given) | i
COc1ccc(-c2[nH]nc3ncc(-c4ccc(C)cc4)nc23)cc1F | i
COc1cc(C2CC(=O)N3CN(c4cccc(Cl)c4)CSC3=C2C#N)ccc1O (stereo not given) | i
COCC(=O)N[C@H]1CCN2C(=O)c3ccccc3NC(=O)[C@@H]2C1 | i
O=C1CCCCCCCC(=O)OCCCCCCO1 | i
CN(C)C[C@@H]1CN(Cc2ccccc2)C[C@H]1NC(=O)c1c(F)cccc1F | i
C=C(C)C[C@@H]1Cc2c(Br)cccc2[C@@H](CC(=C)C)N1 | i
O=C(O)C[C@@H]1CCN(C(=O)C2CCCCC2)C[C@@H]1CCN1CCC(C(=O)O)CC1 | i
c1ccc(-c2cc(NCCCOc3cccnc3)n3nccc3n2)cc1 | 22µM*
COc1ccc(-c2nc(-c3c(C)noc3C)cc3c2cc(C)n3CCN(C)C)cc1OC | i
O=S(=O)(c1ccc(F)cc1)N1CCCN(c2nnnn2-c2ccccc2)CC1 | i
CCc1nnsc1C(=O)NCC(C)(C)c1ccc(Br)cc1 | i
Cc1cc(C(=O)NCc2cccs2)c2c(C3CCNCC3)noc2n1 | i
CCOc1ccc2oc(=O)cc(CN3CCN(Cc4ccccc4F)CC3)c2c1 | i
CC(C)(C)OC(=O)N1CC(Nc2ccccc2O)C1 | 100µM*
CC(C)CNc1ccc2c(n1)C(C)(C(=O)NC1CC1)CN(Cc1ccccc1)C2 (stereo not given) | i
CN1CCC2(C1)CN(CC1CCOCC1)c1ccc(C(=O)NCc3ccccc3)cc12 (stereo not given) | 40µM*
CC(C)c1ccc(NC(=O)CCC2CCCC2)cc1 | i
Cc1ccc(C)c(C(C)NC(=O)COc2ccccc2C#N)c1 (stereo not given) | i
COc1ccccc1N1CCN(c2cc(C)nc3nc(-c4ccc(C)cc4)nn23)CC1 | i
CCCCCn1nc(C(=O)N2CCSCC2)c2ccccc2c1=O | i
O=C(c1cc2ccccc2oc1=O)N1CCN(c2ccc(Cl)c(Cl)c2)CC1 | i
SMILES | KDM5B inhibitor
CC(=O)N[C@H]1C[C@@H](c2nc(-c3ccc4c(c3)OCO4)no2)N(C)C1 | i
O=C(c1ccc2c(c1)OCO2)N1CCn2c(nnc2-c2ccccc2)C1 | i
O=C1CC2CCN(C(=O)c3ccccc3)CC2CCN1 (stereo not given) | 28µM*
CN1CC2(CCN(C(=O)CCCc3ccccc3)CC2)CC1C(=O)N1CCOCC1 (stereo not given) | i
CCOc1ccc(S(=O)(=O)Nc2nc3ccccc3nc2Nc2ccc(C(=O)O)cc2)cc1 | i
O=C(CN1CCOCC1)N1CCC2(CC1)CN(C1CCC1)CC2CO (stereo not given) | i
O=c1cc(CN2CCN(CCO)CC2)c2cc(O)c(-c3ccccc3)cc2o1 | i
Cc1cnc(C(=O)Oc2ccc(C#N)cc2)cn1 | i
COc1ccc2cc(C(=O)N(C)C3CCc4nn(C)c(=O)n4CC3)[nH]c2c1 (stereo not given) | i
Cc1ccccc1C(=O)N1CCCN(c2cc(-c3ccccc3)[nH]n2)CC1 | i
Cc1ccc(C(=O)N/N=C/c2cccc(C)c2)cc1 | i
CCC(N)CC12CC3CC(CC(C3)C1)C2 (stereo not given) | i
Cc1cc(C)cc(NC(=O)N2CCc3cc(S(=O)(=O)N4CCC(C)CC4)ccc32)c1 | i
C[N+](C)(CC#CCCCCCCC#CC[N+](C)(C)Cc1ccccc1)Cc1ccccc1 | i
C=CCN(CC=C)Cc1nnc2cc(-c3nc(-c4ccccc4)no3)ccn12 | 25µM*
Cc1cc(NC(=O)c2cccnc2)cc(-c2nc3cc(C(C)C)ccc3o2)c1O | i
O=C(c1ccc(Cl)cc1)N1CCC([C@@H]2CNC[C@H]2CO)CC1 | i
Cn1ccc(NC(=O)C2(C)COCc3cnc(Nc4ccccc4)nc32)n1 (stereo not given) | i
CCOC(=O)c1cccnc1N1C[C@H]2OC(=O)N(Cc3ccccn3)[C@H]2C1 | 28µM*
COc1ccc(-c2ccnc3[nH]n(-c4ccccc4)c(=O)c23)cc1 | i
CCS(=O)(=O)N1CCC(Cc2nc(-c3cccnc3)n[nH]2)C1 (stereo not given) | i
O=C(NCc1cccs1)C1CCCN(c2nc3ncccc3o2)C1 (stereo not given) | i
CC(C)C[C@@H]1N[C@H](C(=O)N2CCN(C)CC2)Cc2cn(Cc3ccccn3)c3cccc1c23 | i
O=C(COc1ccccc1)N[C@H]1CO[C@H]2[C@@H]1OC[C@@H]2Nc1nccc(-c2cccc(F)c2)n1 | i
CC1CCCCN1C(=O)CSc1nnc2c(n1)[nH]c1ccc(F)cc12 (stereo not given) | i
SMILES | KDM5B inhibitor
CC(=O)Nc1ccc(NC(=O)CC2C=CCC2)cc1 (stereo not given) | i
COc1ccccc1C1(CNC(=O)c2cccc(F)c2)CCOCC1 | i
O=C(Nc1ccc2c(c1)OCCO2)c1cc2cc(Br)ccc2[nH]1 | i
COc1cc(-c2ccnc3nc(CC(C)C)nn23)cc(OC)c1OC | 18µM*
O=C(O)/C(=C\c1ccc(OCc2ccccc2)cc1)NC(=O)c1ccccc1 | i
O=c1[nH]cccc1NS(=O)(=O)c1ccc(Cl)cc1 | i
Cc1ccc(F)c(NC(=O)CCNC(=O)c2ccco2)c1 | i
O=C(OCc1ccccc1)N1CCOCC12CCN(Cc1ccc(O)cc1)CC2 | i
CC(=O)N[C@@H]1CN(S(=O)(=O)c2sccc2C)C[C@H]1c1ccc(C)o1 | i
CC(C)c1nc2c(c(-c3ccc(O)cc3)n1)CCN(Cc1cccc3ccccc13)CC2 | i
COc1ccc(-c2noc(CC3CCN(C(=O)C4(c5ccc(OC)cc5)CC4)CC3)n2)cc1 | i
Cc1ccc2nc(C(=O)NCCc3nc(C)cc(C(F)(F)F)n3)cn2c1 | i
O=c1[nH]c(N2CCOCC2)nc2c1CCN(Cc1ccc(Cl)c(F)c1)CC2 | i
CC(=O)Nc1cccc(C(=O)N2CCC(c3n[nH]c(=O)n3-c3ccc(C)cc3)CC2)c1 | i
N#Cc1ccc(COC(=O)c2cnccn2)cc1 | i
O=C(O)c1ccc(CNCCCN2CCOCC2)cc1 | i
COc1ccccc1-c1ccnc(N[C@H]2CO[C@H]3[C@@H]2OC[C@@H]3NS(C)(=O)=O)n1 | 35µM*
COc1cc2c(cc1OC)C(C)N(CC(=O)Nc1ccc(C)cc1)CC2 (stereo not given) | i
O=C(c1n[nH]c2c1CCCC2)N1CCc2c(nc3cc(-c4ccccc4)[nH]n3c2=O)C1 | 16µM*
C[C@@H]1CN(C(=O)c2ccc3c(c2)NC(C)(CNc2ccccc2)CO3)C[C@H](C)O1 (stereo not given in full) | i

From PubChem BioAssay
